Each structure is given as a SMILES string. The campaign covered roughly 69,000 compounds. About 8,600 (12%) showed an effect of 50% or more. The sample holds strong results, similar compounds and a random draw of the others, so the mix is not that of the screen.

The values below come from ChEMBL document CHEMBL4513216, “Probing the Open Global Health Chemical Diversity Library for Multistage-Active Starting Points for Next-Generation Antimalarials” (ACS Infect Dis, 2020).

This assay has as its system Plasmodium berghei. As to the kind of experiment: Screen against P. berghei liver stage (PbLuc), transformed with Luciferase, at 10uM. The format is functional, HepG2. Particulars: tested at 10 uM.
As for `Cc1cc(C(N)=O)ccc1NC(=O)N1CCN(c2cccs2)CC1`, the INHIBITION is on record as 65.6%.
As to `CCOc1ccc(C(=O)N2C[C@@H]3CC[C@H]2CN(C)C3)cc1OCC`, the INHIBITION is 28%.
Then `COCCN(C)C(C(=O)O)c1ccc(F)c(Cl)c1` (stereo not given), with 40.3%; and `CC(C)(C)c1noc(CN2CCCCC2Cn2cncn2)n1` (stereo not given), with 39.15%; and `COCc1ccc(CNc2cncc(-n3cccn3)n2)cc1`, with -21.9%.
In the case of `CCOCC(O)CN1CCN(C(=O)c2ccccc2F)CC1` (stereo not given), the INHIBITION is on record as -35.7%.
With `CCNC(=O)NCCc1csc(N2CCCC2)n1`, the INHIBITION is 39.7%.
For `Cc1ncc(CNC(=O)NC2CCN(C3CCCC3)CC2)s1` the value was -53.6%; for `CN(C)CCN1CC[C@@H]2O[C@@H](COCC(=O)N3CCCC3)CC[C@@H]21`, 29%.
For `CCOc1cc(NC(=O)N2CCC(c3nnc[nH]3)CC2)ccc1C` the value was 56.6%.
For `COc1ccc(-n2ccc(C(=O)N3CCN(C)CC3C)n2)cc1` (stereo not given) the value was 20.9%; for `NC(=O)CCN(C(=O)c1cccc2c1OCO2)c1ccccc1`, 51.5%; for `COc1ccc(OC)c(C2CCN(C(=O)C3CCS(=O)(=O)CC3)C2)c1` (stereo not given), 40.5%.
Turning to `CC(C)N(C)Cc1cnc2n1CCN(C(=O)Cc1cccs1)C2C` (stereo not given), the INHIBITION is on record as -18.5%.
For `COCC(=O)N1CCCCC1c1nc(C)c2c(n1)N(CC1CC1)C(=O)C2` (stereo not given) the value was 23%; for `CC(C)c1nc(C2CCCN2CC(=O)Nc2ccc(Cl)cn2)no1` (stereo not given), 54.6%; for `Cc1ncc(C(=O)N2CCCC(C(=O)CCc3ccccc3)C2)s1` (stereo not given), 16.3%.
For the molecule `Clc1ccc2c(c1)C=C(CNC1CCc3ncnn3C1)CO2` (stereo not given), the INHIBITION stood at 51.8%.
For `COc1ccc2c(c1)CC(C(=O)N(C)CCCc1cnn(C)c1)CO2` (stereo not given) the value was -1.91%.
Then `CCc1nc(Nc2ccc(C(=O)NC)cc2)c2c(n1)c(C)nn2CC`, with 18.85%; and `COc1ccc(-c2cc(N)on2)cc1OC`, with 26.3%.
Turning to `COc1cccc(CNc2cc(C)nc(-c3ccncc3)n2)c1O`, the INHIBITION stood at 78.9%.
Then `CCOC(=O)[C@]12CCCN(Cc3ccco3)C[C@H]1CN(CCN(C)C)C2`, with -0.182%; and `CCC(CO)N(Cc1cccc(-n2cccn2)c1)Cc1ccccn1` (stereo not given), with 25.5%.
Then `C[C@@H]1CN(C(=O)[C@H]2CCCO2)C[C@]12CCN(c1ccsc1)C2=O`, with 49.7%.
Then `CN(c1nc(Cn2cc(Br)ccc2=O)cs1)C1CC1`, with 0%; and `CCn1nc(C)c2nc(C(C)C)nc(NCC(=O)N3CCOCC3)c21`, with 48.2%.
Regarding `O=C(NCCCN1CCOCC1)Nc1cnc2cc(Cl)ccc2c1O`, the INHIBITION turned out to be 35.8%.
For `OC(COCc1ccco1)CN1CCc2c(ncn2C2CC2)C1` (stereo not given) the value was -58.7%.
For `O=C(c1cccs1)N1CCC2(CC1)CN(c1cncnc1)C(=O)CO2` the value was 48.6%.
For the molecule `CC(C)SCc1cccc(NC2CCN(C)C2=O)c1` (stereo not given), the INHIBITION is recorded as -13.9%.
Then `CSc1ccc(CN2CCCC3(CNC(=O)c4ccccc4O3)C2)cc1` (stereo not given), with 73.7%.
For `CCN(Cc1c(F)cccc1F)Cn1nc(C)c2c(C)onc2c1=O` the value was 12.7%.
For `C[C@]1(O)CN(Cc2ncccc2F)CC[C@@H]1Oc1ccccc1` the value was 24.4%.
In the case of `CCc1ncc(CN(CCc2ccccc2)Cc2cccs2)cn1`, the INHIBITION is recorded as 45.1%.
Take `Cc1nn(C)c(C)c1C(=O)N1CCOCC1CC(=O)c1ccco1` (stereo not given): the INHIBITION worked out at 17.4%.
Then `CNC(=O)CN1CCC(c2cc(OC)cc(OC)c2)C1` (stereo not given), with 45.1%.
For `CCSCc1cccc(NC2CCN(C)C2=O)c1` (stereo not given) the value was 52.5%; for `Nc1nc2c(c(NCc3ccncc3)n1)CCCC2`, -68.2%.
Then `Cc1cnc(C(=O)N(CCN(C)C)Cc2ccc(Cl)cc2)cn1`, with 12.2%.
As for `CC(C)Cc1cc(NC(=O)c2ccccn2)n(C)n1`, the INHIBITION is 37.4%.
For `Cc1cc(CN2CC[C@H]3[C@H]2CCN3S(C)(=O)=O)oc1C` the value was 16.1%; for `CCOC(C)C(=O)Nc1ccc(Sc2nncn2C)c(Cl)c1` (stereo not given), 64.4%.
`CC(C)NC(=O)c1cc2c(nc1N(C)C)CCN(S(=O)(=O)C1CC1)CC2`: the INHIBITION is -37.9%.
For `CS(=O)(=O)N1C[C@H]2CC[C@@H](C1)N(CCC(=O)NCc1ccccc1F)C2` the value was -7.02%; for `OCCN1CCN(Cc2coc(-c3ccccc3)n2)CC1`, 59%; for `CN1C(=O)CC[C@@H]2[C@H]1CCN2S(=O)(=O)Cc1ccccc1`, 61.5%.
For `CC(C)CCN(C(=O)Nc1cccc(C(=O)N(C)C)c1)C1CC1` the value was 84.1%; for `CN(C)CCN(CC1CCCO1)C(=O)Cc1cn2ccccc2n1` (stereo not given), 28.7%.
For `CN(C)C(=O)Cn1c(C2CC2)c(CN2CCOCC2)c2cccnc21` the value was -13.2%.
With `Cc1ccncc1-n1cc(CCO)cn1`, the INHIBITION amounted to 0.546%.
For `Cc1cc(=O)[nH]c(-n2nc(-c3cccs3)cc2N)n1` the value was 20.9%.
Then `CCOc1ccc2ccccc2c1CNCC1CCS(=O)(=O)C1` (stereo not given), with 57.3%; and `Cc1noc(CCCC(=O)NCC2CCS(=O)(=O)C2)n1` (stereo not given), with -7.35%.
Then `CO[C@H]1CN(C(=O)c2ccc3c(c2)OCO3)[C@@H]2COC[C@H]12`, with 1.48%.
